Most compounds without a hit are left out; they make up all but 19% or so of the library.
RORg inh – blocks mouse ROR gamma transcriptional activity | P51450 | Drosophila S2 Gal4-RORgamma UAS-luciferase reporter, 20 h | Potency, µM (series often up to 53.6 µM), for the others: at the highest dose activity change, negative = inhibition, hits mostly inhibitors | hit rate 5.4% among 310,000 | AID 2551; also: nearly all actives have a fitted effect of over 60% in size
Target sequence (P51450 whole entry, looked up, the tested form may be a part): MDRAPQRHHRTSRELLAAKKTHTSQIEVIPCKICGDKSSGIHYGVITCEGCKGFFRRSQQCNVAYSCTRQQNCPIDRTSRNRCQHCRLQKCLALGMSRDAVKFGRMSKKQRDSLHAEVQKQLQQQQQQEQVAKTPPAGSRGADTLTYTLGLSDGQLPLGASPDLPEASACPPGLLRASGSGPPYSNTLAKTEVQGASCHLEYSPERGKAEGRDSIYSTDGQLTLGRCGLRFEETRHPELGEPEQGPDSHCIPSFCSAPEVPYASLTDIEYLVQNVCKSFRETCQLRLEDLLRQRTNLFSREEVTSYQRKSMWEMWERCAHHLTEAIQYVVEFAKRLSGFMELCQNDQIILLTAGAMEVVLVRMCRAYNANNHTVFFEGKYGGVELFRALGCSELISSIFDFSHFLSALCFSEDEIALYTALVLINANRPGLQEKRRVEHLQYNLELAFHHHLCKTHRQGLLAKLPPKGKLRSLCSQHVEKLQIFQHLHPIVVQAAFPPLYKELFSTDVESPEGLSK
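ROR gamma transcriptional activity was tracked as Gal4-UAS luciferase output in stably transfected Drosophila Schneider cells, with compound added 1 hr before 700 uM copper sulfate induction and a 20 hr ambient-temperature incubation.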
VP16 counter – Gal4-VP16 reporter inhibition counter-screen; Drosophila S2 Gal4-VP16 UAS-luciferase, luminescence, 20 h; Potency, µM (highest dose often 53.6 µM), for inactives: at the highest dose activity, negative = inhibition, actives largely listed as inhibitors; hit rate 3.5% among 310,000;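 also: Gal4-VP16 expression switched on by copper sulfate through the metallothionein promoter; nearly all actives have a fitted effect of over 50% in size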
TDP1 inh – inhibitors of human tyrosyl-DNA phosphodiesterase TDP1; Potency, µM (highest dose often 130 µM), without a hit: at the top dose activity change, negative = inhibition, actives largely listed as inhibitors; recombinant TDP1, AlphaScreen DNA substrate cleavage; AID 485290; hit rate 0.28% among 350,000; Q9NUW8; also: nearly all actives have a fitted effect of over 40% in size
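Compounds were preincubated with Tdp1 (1 nM final) for 15 min at room temperature before substrate (15 nM final) started a 5 min reaction; beads (10 ug/ml final) were then added for 10 min before AlphaScreen detection.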
DT40 TDP1 CPT – growth inhibition of DT40 Tdp1-/-;hTDP1 cells with camptothecin (screen for TDP1 inhibitors); chicken DT40 Tdp1-/-;hTDP1 cells + 20 nM CPT, ATP luminescence, 48 h; Potency, µM (highest dose often 46.2 µM), inactives show top-dose activity change, negative = growth inhibition, most hits filed as inhibitors; hit rate 12% among 420,000; AID 686979; also: nearly all actives have a fitted effect of over 55% in size
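Chicken DT40 Tdp1-/- cells stably complemented with human TDP1 were seeded at 400 cells/well in medium containing 20 nM camptothecin, exposed to pin-transferred compounds, and grown at 37 °C for at least 48 hr. Viability was read as ATP luminescence.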
TDP1 cell noCPT – qHTS for Inhibitors of human tyrosyl-DNA phosphodiesterase 1 (TDP1): qHTS in cells in absence of CPT; DT40 Tdp1-/- hTDP1 cells, no CPT, ATP luminescence, 48 h; Potency, µM (series often up to 46.2 µM), for the others: at the top dose activity change, negative = growth inhibition, actives largely listed as inhibitors; hit rate 15% among 420,000; AID 686978, 2013; also: nearly all actives have a fitted effect of over 55% in size
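Readout: luminescence from CellTiter-Glo after 30 min in the dark at RT. Cells: DT40 Tdp1-/- with stable hTDP1, 400/well. Exposure: compounds alone, ≥48 hr, 37 °C.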
An asterisk follows results filed as active; [ ] = dose if it differs, or a comment. Calls follow the shape of the dose curve; as a rule, active = well fitted curve in the direction sought with a large enough effect; inconclusive = small, poorly fitted or top-dose-only effect, or another doubt; inactive = no such curve, though single readings can be large; an effect the other way counts as inactive or inconclusive. % is scaled to controls: 0 for no effect and ±100 for the full control effect; potency is read from the fitted curve at half-maximal effect.

`Cc1ccc(-c2cccc(C(=O)NCCc3ccccc3)n2)c2ccccc12` gave RORg inh 4%, VP16 counter 23%, TDP1 inh -5%, DT40 TDP1 CPT 26µM* and TDP1 cell noCPT 16µM*.
For N#Cc1nc(NCCCO)nc(Nc2ccccc2)n1 the results were VP16 counter -1% and TDP1 inh 6%.
For CCc1c(C)sc2c1CCN(C(=O)Nc1ccccc1C(=O)OC)C2c1ccc(OC)cc1 (stereo not given) the results were TDP1 inh 1%, DT40 TDP1 CPT inconclusive and TDP1 cell noCPT inconclusive.
Screening Cc1ccc(C)c(NC(=O)COC(=O)c2ccc(S(=O)(=O)N3CCCC3)cc2)c1 returned DT40 TDP1 CPT -5% and TDP1 cell noCPT -3%.
For CC(=O)Nc1cccc(-c2ccnc3c2CC(C)(C(=O)Nc2ccc(Cl)c(C(F)(F)F)c2)O3)c1 (stereo not given) the results were DT40 TDP1 CPT 10µM* and TDP1 cell noCPT 13µM*.
`CCc1ccccc1NC(=O)C(Cc1ccccc1)c1nn[nH]n1` (stereo not given) gave RORg inh -5%, VP16 counter 5%, DT40 TDP1 CPT 18% and TDP1 cell noCPT 2%.
For CC(C)(C)NC(=O)c1ccccc1-c1nc2ccccc2s1 the results were RORg inh 3%, VP16 counter -3%, DT40 TDP1 CPT -27% and TDP1 cell noCPT inconclusive.
C[C@@H]1[C@H]2CCCC[C@H]2CN(C(=O)OC(C)(C)C)[C@@H]1CC(=O)c1ccccc1 was read as TDP1 inh -2%[56.1 µM], DT40 TDP1 CPT inconclusive and TDP1 cell noCPT 16µM*.
Screening Cn1cccc1Cc1nnc(SCC(N)=O)n1-c1ccc(F)cc1 returned RORg inh 17%, VP16 counter 4%, TDP1 inh 5%, DT40 TDP1 CPT 6% and TDP1 cell noCPT -7%.
Screening Cc1ccc(C(=O)N/N=C\c2ccc(-c3ccc(Cl)c(Cl)c3)o2)cn1 returned RORg inh inconclusive, VP16 counter inconclusive, TDP1 inh -6%, DT40 TDP1 CPT inconclusive and TDP1 cell noCPT inconclusive.
Screening O=C(COc1ccc(F)cc1)Nc1cccc(OCc2cc(=O)n3ccccc3n2)c1 returned TDP1 inh 3%, DT40 TDP1 CPT inconclusive and TDP1 cell noCPT inconclusive.
For C/C(=C(\CCOC(=O)c1ccccc1)SS/C(CCOC(=O)c1ccccc1)=C(/C)N(C=O)Cc1cnc(C)nc1N)N(C=O)Cc1cnc(C)nc1N the results were DT40 TDP1 CPT 27µM* and TDP1 cell noCPT inconclusive.
`CC(Sc1nc2ncc(Cl)cc2[nH]1)C(=O)c1c(N)n(C)c(=O)n(C)c1=O` (stereo not given) gave TDP1 inh 0%, DT40 TDP1 CPT -4% and TDP1 cell noCPT -3%.
`COc1ccccc1N1CCN(C(=O)c2ccc3[nH]c(C)c(C)c3c2)CC1` gave RORg inh 21%, VP16 counter 5%, TDP1 inh 8%, DT40 TDP1 CPT 1.3µM* and TDP1 cell noCPT 1µM*.
Screening CCOc1ccc2c(c1)C(=NNC(=O)c1ccncc1)c1cc(OCC)ccc1-2 returned RORg inh 1.1µM*, VP16 counter 0.89µM*, TDP1 inh 4%, DT40 TDP1 CPT 3.7µM* and TDP1 cell noCPT 5.2µM*.
COC(=O)c1c(NC(=O)C(Cl)Cl)sc2c1C(C(=O)OC)CC2 (stereo not given) was read as RORg inh 4µM*, VP16 counter 7.9µM*, TDP1 inh 2%, DT40 TDP1 CPT inconclusive and TDP1 cell noCPT inconclusive.
`CCOc1ccc(CCN2C(=S)N([C@@H](Cc3ccc(O)cc3)CN3CCC[C@@H]3CN3C(=S)NC[C@@H]3Cc3ccccc3)C[C@@H]2CC(C)C)cc1` gave DT40 TDP1 CPT 10µM* and TDP1 cell noCPT 9.2µM*.
Screening O=C(c1cc(C2CC2)nn1-c1ccccc1)N1CCN(Cc2ccc(Cl)cc2)CC1 returned TDP1 inh 2%, DT40 TDP1 CPT 18µM* and TDP1 cell noCPT 12µM*.
COc1ccc2c(=O)c3c(=O)n(Cc4ccco4)c(-c4cc(OC)c(OC)c(OC)c4)nc3oc2c1 was read as RORg inh 9%, VP16 counter -15%, TDP1 inh 3%, DT40 TDP1 CPT inconclusive and TDP1 cell noCPT inconclusive.

Screens as filed in PubChem BioAssay.
